# PubChem BioAssay AID493191 (Broad Institute, 2011)
# In all, about 1,300 compounds went through this assay and about 330 (25%) were called active. How the calls were made is not given here. Not all results are given here. Entries with a potency or affinity are not part of this list.
# Assay: MALME3 melanoma cell viability loss, dose response, orthogonal assay for MITF inhibitor project, CellTiter-Glo, cherry-picked (AID 493191)
# Conditions: CellTiter-Glo luminescence, 24 h; series mostly up to 35 µM; activity change, negative = inhibition: at the top concentration
row,SMILES,"activity change, negative = inhibition"
1,Cc1cc(C(=O)O/N=C(\N)c2ccncc2)ccc1[N+](=O)[O-],8.51% (inactive)
2,Cc1c(NC(=O)C(C)OC(=O)c2ccc([N+](=O)[O-])s2)c(=O)n(-c2ccccc2)n1C (centres undefined),-11% (inactive)
3,CCCCOc1ccc(-c2ncc([N+](=O)[O-])cn2)cc1,4.96% (inactive)
4,CC(C)(C)N=Cc1cc(-c2ccccc2)sc1O,9.96% (inactive)
5,O=C(N/N=C/c1ccc([N+](=O)[O-])o1)c1sc2ccccc2c1Cl,-55.5% (inactive)
6,C(#Cc1ccccc1)C[N+]1(CC#Cc2cccc3ccccc23)CCCC1,-16.4% (inactive)
7,CSCCNC(=O)c1ccc2nc(Cc3ccccc3F)oc2c1,4.87% (inactive)
8,O=C(CSC(=S)N1CCCCC1)c1c(F)cccc1F,-9.52% (inactive)
9,CN(Cc1ccccc1)C1=CC(=[N+]2CCCCC2)CC(C)(C)C1,-35.5% (inactive)
10,CCOc1cccc(C(=O)NC2=NCCS2)c1,-7.89% (inactive)
11,CCOC(=O)N1CCC(NC(=O)C2CCCN(Cc3nc(-c4cccc(C)c4)oc3C)C2)CC1 (centres undefined),-2.51% (inactive)
12,[2H]C(CCOS(N)(=O)=O)c1ccc(C(C)(C)C)cc1 (centres undefined),-5.5% (inactive)
13,N/C(=N\OC(=O)c1ccc([N+](=O)[O-])cc1)c1ccc(Br)cc1,8.18% (inactive)
14,COc1cc(/C=C/C(=O)N2CCC=CC2=O)cc(OC)c1OC,-34.7% (inactive)
15,c1ccc(C[n+]2cccc3c4ccccc4ccc32)cc1,-16.9% (inactive)
16,CCCCN(CC)CCCNC(=O)c1cc2c(=O)n(CC)c3ccccc3c2s1,-37.7% (inactive)
17,CC1(C)CC(=O)C=C(NC2=CC3OC(c4ccccc4)OCC3OC2=O)C1 (centres undefined),-3.65% (inactive)
18,C(=N\Nc1cc(N2CCCCC2)ncn1)/c1ccco1,9.75% (inactive)
19,Clc1ccc(-c2nc(-c3ccncc3)no2)c(Cl)c1,-4.41% (inactive)
20,O=C(Cc1cccs1)NCc1ccc(Cl)cc1Cl,4.52% (inactive)
21,CC(C)n1cc(/C=C/c2cc[n+](C)cc2)c2ccccc21,-22.1% (inactive)
22,O=C(Nc1nc(-c2ccccn2)cs1)c1ccc(F)c(S(=O)(=O)N2CCOCC2)c1,-20.2% (inactive)
23,Cc1ccc(-c2cn3cc(C)ccc3n2)cc1,-20.9% (inactive)
24,O=C(CSc1ccccn1)c1ccc2c(c1)OCO2,7.19% (inactive)
25,COc1cccc(NC(=O)c2cc3c(=O)n4ccccc4nc3n(CC(C)C)c2=N)c1,1.34% (inactive)

row,SMILES,"activity change, negative = inhibition"
1,CCOC(=O)c1cn2nc(Oc3ccccc3)ccc2n1,7.09% (inactive)
2,CCOC(=O)N1C(=O)[C@](CC)(c2ccccc2)N1C(=O)OCC,-32.8% (inactive)
3,C/C(=N\Nc1cc(N2CCOCC2)ncn1)c1ccccc1,5.95% (inactive)
4,CC1(C)Cc2c(sc(NC(=O)Nc3ccccc3)c2C(N)=O)CO1,-17% (inactive)
5,Cc1ccc(C)c(S(=O)(=O)N2CCN(Cc3ccc(O)c4ncccc34)CC2)c1,-29.3% (inactive)
6,O=S(=O)(c1ccc(Cl)cc1)N1CCN(Cc2ccc(O)c3ncccc23)CC1,-27.6% (inactive)
7,CN(C)CCNC(=O)COc1ccc(C23CC4CC(CC(C4)C2)C3)cc1,-18.4% (inactive)
8,CN(C)c1ccc(/C=C2\SC(=O)N(CCc3nnc(N)s3)C2=O)cc1,-0.215% (inactive)
9,Cc1[nH]n(-c2ccccc2)c(=O)c1N=Nc1cccc(C(=O)O)c1,-4.5% (inactive)
10,C/C(=C\c1ccccc1)C(=O)Nc1ccc(Cl)cn1,10.3% (inactive)
11,O=[N+]([O-])c1ccccc1OCCCOc1cccc2cccnc12,-2.87% (inactive)
12,O=[N+]([O-])c1cc(CN2CCN(c3ccccc3)CC2)c(O)c2ncccc12,-17% (inactive)
13,Cc1ccc(-c2cn(-c3ccc(SC(F)F)cc3)c3[n+]2CCC3)cc1,-6.53% (inactive)
14,C#CC(=O)N(c1ccc(OC)cc1OC)C(C(=O)NC1CCCC1)c1cccs1 (centres undefined),-29.6% (inactive)
15,Cc1ccc(NC(=O)c2ccc(OCC3CCCO3)cc2)c(C)c1 (centres undefined),-0.239% (inactive)
16,C#CC(=O)N(c1ccc(OC)c(OC)c1)C(C(=O)NC1CCCC1)c1cccs1 (centres undefined),-16.9% (inactive)
17,COc1ccc(N(CC(=O)NCC2CCCO2)S(=O)(=O)c2ccccc2)cc1OC (centres undefined),6.21% (inactive)
18,CN(C)/C=N/c1ncc(C(=O)c2ccccc2)s1,4.34% (inactive)
19,Cc1ccc2nc(Cc3ccc(N)cc3)oc2c1,11.7% (inactive)
20,CCc1nc2oc3ccccc3c(=O)c2cc1C(=O)OC,-19.5% (inactive)
21,COCCN(C(=O)CCl)C(C(=O)NC1CCCCC1)c1ccccc1C (centres undefined),-27.4% (inactive)
22,COc1ccc(C(C(=O)NC2CCCCC2)N(C(=O)CCl)c2ccc(OC)cc2)cc1 (centres undefined),-40.5% (inactive)
23,COc1ccc(N(C(=O)CCl)C(C(=O)NC2CCCCC2)c2cccnc2)cc1 (centres undefined),-36.5% (inactive)
24,Cc1cc(NC(=O)c2ccc(Cl)cc2Cl)no1,10.7% (inactive)
25,COCn1c(COc2ccccc2)nc2ccccc21,-15.3% (inactive)

row,SMILES,"activity change, negative = inhibition"
1,COc1ccc(Br)cc1/C=C/C(=O)c1ccc(NC(C)=O)cc1,-21.7% (inactive)
2,O=C(N/N=C/c1ccccc1Cl)c1n[nH]c2c1CCCC2,-40.8% (inactive)
3,Nc1c(N(CCC2=CCCCC2)C(=O)COc2ccc([N+](=O)[O-])cc2)c(=O)[nH]c(=O)n1Cc1ccccc1,-48.9% (inactive)
4,Nc1ccc(Oc2cccc(Oc3ccc(N)cc3)c2)cc1,1.28% (inactive)
5,O=[N+]([O-])c1ccc(Sc2cc[n+]([O-])c3ccccc23)c([N+](=O)[O-])c1,-23.8% (inactive)
6,Cc1ccc(O)c(NC(=O)c2ccc3c(c2)C(=O)N(CC(C)C)C3=O)c1,-3.64% (inactive)
7,O=C(Nc1ccc2c(c1)OCCO2)c1cccc(Cl)c1Cl,1.87% (inactive)
8,O=C(Nc1ccc2nc3n(c(=O)c2c1)CCCC3)c1cc([N+](=O)[O-])ccc1F,2.71% (inactive)
9,CC(C)CN=C(NS(=O)(=O)c1ccccc1)C(Cl)(Cl)Cl,-24% (inactive)
10,CC(=O)c1c(C)[nH]c(C(=O)Nc2ccc(C)c(C)c2)c1C,3.78% (inactive)
11,Cc1ccc(C(=O)Nc2nc3ccc(Cl)cc3s2)o1,-11.7% (inactive)
12,Cc1cc(C(F)(F)F)c2c(N)c(C(=O)Nc3cc(C)on3)sc2n1,-11.1% (inactive)
13,O=C(Nc1nc2ccccc2s1)c1ccccc1[N+](=O)[O-],-1.9% (inactive)
14,CN(c1ccc2nc3ccccc3c(=O)n2n1)C1CCCCC1,-31% (inactive)
15,CCOc1ccccc1-c1nc(-c2ccc(C)nc2OC)no1,-11.6% (inactive)
16,CC(=O)Nc1nc(C)c(-c2csc(Nc3cccc(C(C)=O)c3)n2)s1,-27.3% (inactive)
17,CS(=O)(=O)c1nc(-c2ccc(F)cc2)cc(C(F)(F)F)n1,-44.8% (inactive)
18,COc1ccccc1-c1nc(-c2ccc(C)nc2OC)no1,0.036% (inactive)
19,CCOC(=O)c1cnc2c(ccc3ccccc32)c1N,-7.34% (inactive)
20,O=C(Nc1ccc(Cl)c(S(=O)(=O)N2CCOCC2)c1)c1ccc(OCC2CCCO2)cc1 (centres undefined),-44.9% (inactive)
21,Cc1ccc(NC(=O)c2ccc([N+](=O)[O-])s2)cc1S(=O)(=O)N1CCOCC1,-23% (inactive)
22,O=C(N/N=C\c1cc(Br)ccc1O)c1ccc(S(=O)(=O)N2CCCCC2)cc1,-36.8% (inactive)
23,O=C(Nc1cccc(Cl)c1)Nc1cc(S(=O)(=O)N2CCCCC2)ccc1Cl,-29.2% (inactive)
24,O=C(Nc1ccc(S(=O)(=O)N2CCCCCC2)cc1)c1[nH]ncc1[N+](=O)[O-],-28% (inactive)
